High-throughput results: PubChem, National Center for Advancing Translational Sciences (NCATS)
JMJD2A Tudor inh = JMJD2A Tudor domain (human) inhibition | AID 504339 | O75164 | AlphaScreen JMJD2A-Tudor / H3K4me3 peptide binding | 390,000 tested, 4.4% active | Potency, µM (doses to about 114 µM), actives largely listed as inhibitors; further: nearly all actives have a fitted effect of over 50% in size
HP1b chromo inh = HP1-beta chromodomain-methylated histone interaction inhibition; P83916; Potency, µM (titrated, usually from 114 µM), usual class: inhibitors; AID 540317; AlphaScreen HP1-beta / biotin-H3K9me3 peptide binding; 390,000 tested, 0.56% active; further: nearly all actives have a fitted effect of over 70% in size
Target sequence (P83916 whole entry, looked up): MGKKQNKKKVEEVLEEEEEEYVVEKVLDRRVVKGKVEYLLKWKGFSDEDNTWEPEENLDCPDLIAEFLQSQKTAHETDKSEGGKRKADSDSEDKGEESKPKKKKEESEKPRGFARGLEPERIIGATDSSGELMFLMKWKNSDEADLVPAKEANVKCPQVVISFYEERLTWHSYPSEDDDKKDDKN
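Compound inhibition of the preformed complex between 50 nM HP1-beta and 50 nM biotinylated H3K9me3 peptide was read by AlphaScreen. Buffer was PBS pH 7.4 with 0.01% Tween-20. Incubations ran 30 min at room temperature, with 10 ug/mL donor/acceptor beads.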
Six1-Eya2 blk = inhibitors of human Six1/Eya2 interaction; Q15475+O00167; AlphaScreen GST-Six1/His-Eya2 binding, biochemical; hits give low values; activity change, % (no concentration beside the values); AID 651725; 360,000 tested, 0.56% active; in the data active means activity change below about -65%; inconclusive means mostly about -30% to -63%
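Homogeneous AlphaScreen proximity assay pairing GST-Six1 with His-tagged Eya2 (added as 5X mix: 250 nM and 500 nM) in 50 mM Tris pH 8.0, 300 mM NaCl, 1 mM TCEP. Glutathione donor and nickel acceptor beads; 1 h, 37 °C, dark.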
CtBP-E1A inh = CtBP/E1A binding inhibition | AlphaScreen GST-E1A/His-CtBP binding, 1536-well; hits give low values | AID 651724 | activity change, % (no concentration beside the values) | 340,000 tested, 0.49% active; in the data active means activity change below about -65%; inconclusive means mostly about -30% to -63%
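Steps: dispense buffer (Tris pH 8.0, NaCl 300 mM, TCEP 1 mM, BSA, Tween 20); add 5X protein mix (GST-E1A, His-CtBP, 125 nM each); pin 23 nL compound; 2 h at 37 °C, dark; add 5X beads (50 ug/mL); 1 h; read.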
G9a block = inhibitors of human histone lysine methyltransferase G9a. Q96KQ7. G9a H3K9 monomethylation, AlphaScreen, 2 h. Potency, µM (top dose mostly 102 µM), hits mostly inhibitors. 350,000 tested, 8.8% active; further: nearly all actives have a fitted effect of over 75% in size
Target sequence (Q96KQ7 913-1193 limits assumed): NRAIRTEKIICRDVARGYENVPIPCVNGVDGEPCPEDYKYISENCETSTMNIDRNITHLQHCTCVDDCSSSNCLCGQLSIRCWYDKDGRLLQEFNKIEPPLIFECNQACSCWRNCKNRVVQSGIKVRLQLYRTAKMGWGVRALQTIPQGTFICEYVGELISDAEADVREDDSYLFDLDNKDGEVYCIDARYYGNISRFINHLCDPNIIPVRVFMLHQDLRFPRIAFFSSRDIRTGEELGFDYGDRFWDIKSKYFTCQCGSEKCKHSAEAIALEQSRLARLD
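AlphaScreen read-out: biotin-H3K9 peptide (500 nM) methylation by 20 nM enzyme with 20 uM SAM, 2 h at room temperature after 15 min compound preincubation; anti-monomethyl H3K9 antibody plus donor/acceptor beads, 10 min dark.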
BAZ2B block = inhibitors of human BAZ2B bromodomain | 360,000 tested, 4.4% active | Potency, µM (highest dose often 114 µM), usual class: inhibitors | Q9UIF8 | AID 504333 | AlphaScreen BAZ2B-H3K14Ac peptide displacement; further: nearly all actives have a fitted effect of over 60% in size
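Multi-concentration screen (max 110 uM) measuring displacement of acetylated histone H3 peptide from BAZ2B by AlphaScreen, using 50 nM protein, 50 nM peptide and 10 ug/mL streptavidin donor plus Ni-chelate acceptor beads.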
A number is an active result; n = inactive; u = inconclusive; x = no result shown; [ ] = another dose, or the depositor's remark. Only some compounds are listed: those with a hit (about 10% of all), similar ones and a draw of the others. Unless noted, the call rests on the fitted dose curve; in most records, active means well fitted inhibition curve with a large enough effect; inconclusive means small, poorly fitted or top-dose-only effect; inactive means no such curve, though single readings can be large or run the other way.

SMILES	JMJD2A Tudor inh	HP1b chromo inh	Six1-Eya2 blk	CtBP-E1A inh	G9a block	BAZ2B block
CCOC(=O)C1=C(C)NC(=S)NC1c1ccc(-c2ccc(Cl)cc2)o1 (stereo unspecified)	n	n	n	n	u	n
Cc1ccc(CN(Cc2cccn2-c2nnc(N3CCCC3=O)s2)C(=O)Nc2ccc(F)cc2)cc1	n	n	x	x	n	n
Cc1ccc2c(c1)-c1c(cnn1CC(=O)O)CO2	n	n	n	n	n	n
O=C(N(c1ccccn1)c1ccccn1)C12CC3CC(CC(C3)C1)C2	n	n	n	n	79.4µM	n
COc1ccc(/C=N/NC(=O)c2ccoc2C)cc1CN1CCN(c2ccc(F)cc2)CC1	u	u	n	x	u	79.4µM
Cc1nc(-c2ccc(F)cc2)sc1CCNC(=O)Cc1ccc(F)cc1	n	n	x	x	n	n
Cc1ccc(N(C(=O)CNC(=O)c2ccco2)C(C(=O)NCC2CCCO2)c2ccccc2)c(C)c1 (stereo unspecified)	n	n	n	n	n	n
Cc1ccc(-n2c(C)cc(C(=O)CSc3nncs3)c2C)cc1	u	n	n	n	u	n
Cc1ccc(NC(=O)CN2C(=O)C3CC=C(Cl)CC3C2=O)cc1 (stereo unspecified)	n	n	n	n	n	n
COc1ccc(-n2c(-c3ccccc3)cc3c2CCCC3=O)cc1	32µM	u	u	u	13µM	11µM
COc1ccc(N2CCN(C(=O)C(=O)c3cn(CC(=O)N4CCOCC4)c4ccccc34)CC2)cc1	n	n	n	n	x	n
CCc1ccc(C2C(C#N)=C(N)SC(N)=C2C#N)s1	n	n	n	n	40µM	n
CCSc1ccc(-c2ccco2)nn1	n	n	n	n	18µM	n
COc1ccc(-c2ccc(CCC(=O)O)n2NC(=O)c2cccs2)cc1	n	n	n	n	14µM	n
CCC(C)NCCOCCOc1ccc(F)cc1 (stereo unspecified)	3.2µM	u	n	n	u	u
COc1cccc(OC)c1OCCOc1ccccc1OC(C)C	n	n	n	n	n	n
COc1ccc(NC(=O)CSc2ccc3nnc(-c4cccnc4)n3n2)c(OC)c1	n	n	u	-68.0	u	u
N#C/C(=C\c1ccc(N2CCOCC2)o1)c1ccccc1	u	n	n	n	u	40µM
COc1ccc(NC(=O)c2nc(-c3ccc(C)cc3)n3c2CCCCC3)c(OC)c1	n	n	x	x	n	n
N#Cc1cnn(-c2ccccc2)c1NC(=O)c1ccccc1F	n	x	n	n	n[12.7 µM]	n
COC(=O)c1cc2c(ccn2-c2ccc(F)cc2)n1Cc1ccc(OC)cc1	u	n	n	n	n	n
COCCNC(=O)C1(C)CCN(Cc2cccc(Oc3ccccc3)c2)C1 (stereo unspecified)	x	x	n	n	x	x
CN1OC[C@@H]2CN[C@H](c3ccc(-c4cccc(F)c4)cc3)C[C@@H]21	x	x	n	n	x	x
N=c1ncn(Cc2ccccc2)c2nc(SCCOc3ccccc3)[nH]c12	n	n	n	n	79µM	n
O=C(CNC(=O)c1ccncc1)N/N=C/c1ccc(O)cc1O	u	n	-90	x	n	u
SMILES	JMJD2A Tudor inh	HP1b chromo inh	Six1-Eya2 blk	CtBP-E1A inh	G9a block	BAZ2B block
CS(=O)(=O)Nc1ccccc1C(=O)NCc1ccco1	n	n	n	n	13µM	n
COC(=O)c1cccc(/C=N/NC(N)=S)c1O	u	n	-66.3	x	n	4.47µM
Cc1cccc(N=C2NN=C(c3c(C)[nH]c4ccccc34)CS2)c1	45µM	n	u	n	u	u
CCOC(=O)C1CCN(C(=O)c2oc3ccc(S(=O)(=O)N4CC(C)CC(C)C4)cc3c2C)CC1 (stereo unspecified)	n	n	n	n	14µM	n
NCc1c(O)ccc2ccccc12	x	x	x	x	7.9µM	n
CCN1CCN(Cc2ccc(NC(=O)c3cc(NC(=O)C(=O)c4c[nH]c5ccccc45)cc(OC)c3)cc2C(F)(F)F)CC1	35µM	u	n	n	n[12.7 µM]	40µM
COc1ccc(C(C)(C)C)cc1NC(=O)CNc1cccc2ccccc12	44.7µM	u	n	n	u	u
NC(=S)n1[nH]c(-c2ccc([N+](=O)[O-])cc2)c(N=Nc2cccc(Cl)c2)c1=O	40µM	n	n	n	35µM	u
Cn1c(CSCc2ccc(Cl)c(Cl)c2)n[nH]c1=S	89µM	n	n	n	u	n
COc1ccc(N2CCN(C(=O)c3nc(-c4ccc(Cl)cc4)n4c3CCCCC4)CC2)cc1	35µM	u	x	x	11µM	45µM
CCN(CC)CCCNc1ncnc2c1cnn2-c1ccc(C)c(C)c1	n	n	x	x	n	n
CCc1ccc(CNC(=O)c2ccc(NC(=O)N3CC(C)Sc4ccccc43)cc2)cc1 (stereo unspecified)	n	n	x	x	n	n
C#CC[N+]1(CC#Cc2ccc(C#CC[N+]3(CC#C)CCOCC3)cc2)CCOCC1	n	n	n	n	8.9µM	n
COc1ccc(C(=O)OC(C)CN2CCOCC2)cc1 (stereo unspecified)	n	n	n	x	n	n
CCCCN(CC)CCCNC(=O)Cn1nc(CC)n2c(cc3sccc32)c1=O	n	n	x	x	n	n
